Experimental findings from PubChem BioAssay (NCATS) are described below.

Structures are written as SMILES. Inconclusive results are not listed. Calls of active or inactive are those of the source. Calls follow the shape of the dose curve; as a rule, active = well fitted inhibition curve with a large enough effect; inconclusive = small, poorly fitted or top-dose-only effect; inactive = no such curve, though single readings can be large or run the other way.
% is scaled to controls: 0 for no effect and ±100 for the full control effect; potency is read from the fitted curve at half-maximal effect.

The subject of the assay is Zika virus NS2B-NS3 protease (unlinked complex). As to the kind of experiment: Primary screen GU Rhodamine qHTS for Zika virus inhibitors: Unlinked NS2B-NS3 protease assay (AID 1347159). Also: nearly all actives have a fitted effect of over 60% in size. To be noted: Recombinant ZIKV NS2B-NS3 protease, Rhodamine110 substrate fluorescence; series mostly up to 107 µM; activity change, negative = inhibition: at the top concentration. Summed up: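 Unlinked NS2B/NS3, 25 nM; Rhod110 peptide, 1.5 microM; compounds, up to 114 microM. Reaction run 15 min at RT in 10 mM Tris-HCl pH 8.0, 0.01% Tween 20; kinetic fluorescence change fitted with a 4-parameter Hill model.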
(In qHTS, concentration-response curves come from the screen itself.)
Turning to `O=C1[C@H](O[C@@H]2O[C@H](CO)[C@@H](O)[C@H](O)[C@H]2O)Oc2ccccc2N1O`, the “activity change, negative = inhibition” value was 7.76% (inactive).

As for `O=c1c2cccnc2n(-c2cccc([N+](=O)[O-])c2)c(=O)n1Cc1ccncc1`, the “activity change, negative = inhibition” value was 59.6% (inactive).

In the case of `NC1CCC(N[C@@H]2C[C@H]2c2ccccc2)CC1` (stereo not given in full), the “activity change, negative = inhibition” value is -18.9% (inactive).

Take `CC1(C)CC[C@]2(C(=O)O)CC[C@]3(C)C(=CCC4[C@@]5(C)C[C@@H](O)[C@H](O)C(C)(C)C5CC[C@]43C)[C@@H]2[C@@H]1O` (stereo not given in full): the “activity change, negative = inhibition” value was 12.7% [at 57.1 µM] (inactive).

As for `CC(=O)OC[C@@]12[C@H](O)C[C@@H](C)[C@]3(C[C@@H](c4ccoc4)OC3=O)[C@H]1C[C@H](O)C[C@]21CO1`, the “activity change, negative = inhibition” value was 24.9% [at 57.1 µM] (inactive).

`CC(CO[C@@H]1O[C@H](COC(=O)/C=C/c2ccc(O)c(O)c2)[C@@H](O)[C@H](O)[C@H]1O)C1(O)COC(=O)C1` (stereo not given in full): the “activity change, negative = inhibition” value was -17.9% [at 57.1 µM] (inactive).

Take `CC1=CC(=O)OC(C)(CC(C)(O)C(=O)O)C1` (stereo not given): the “activity change, negative = inhibition” value is 13.3% (inactive).

Take `CC(=O)O[C@H]1[C@H](C)[C@@H](O)[C@H]2[C@@H]1C=C(C(=O)O)[C@H]1C[C@@H]3[C@H]([C@H]21)[C@H]1C(=O)O[C@@H]2CC[C@@]3(C)O[C@]1(O)[C@@H]2C`: the “activity change, negative = inhibition” value was 4.14% [at 57.1 µM] (inactive).

Consider `C[C@]12CCC(=O)C=C1[C@@H](O)C[C@@H]1[C@@H]2[C@@H](O)C[C@@]2(C)[C@H]1CC[C@]2(O)C(=O)CO`, for which the “activity change, negative = inhibition” value is 0% (inactive).

`O=C(O)CCc1cc2ccoc2cc1O[C@@H]1O[C@H](CO[C@@H]2OC[C@](O)(CO)[C@H]2O)[C@@H](O)[C@H](O)[C@H]1O`: the “activity change, negative = inhibition” value was 3.61% [at 57.1 µM] (inactive).

Take `CC(C)C(=O)O[C@@H]1[C@@H](O)[C@@H](O[C@H]2O[C@H](CO)[C@@H](O)[C@H](O)[C@H]2O)O[C@H](CO)[C@H]1O`: the “activity change, negative = inhibition” value was 7.25% [at 57.1 µM] (inactive).

Consider `COC(=O)C1(Cc2ccc(O)cc2)OC(=O)C(OC)=C1c1ccc(O)cc1` (stereo not given), for which the “activity change, negative = inhibition” value is 21.1% (inactive).

For `C=CC1(C)CC(O)C2(CCC3C(C)(C(=O)O)CCCC3(C)C2=O)C1` (stereo not given), the “activity change, negative = inhibition” value is 21.2% (inactive).

In the case of `CCCC(N[C@@H](C)C(=O)N1[C@H](C(=O)O)C[C@@H]2CCCC[C@@H]21)C(=O)OCC` (stereo not given in full), the “activity change, negative = inhibition” value is 11.8% (inactive).

For `CC1=CC(=O)CC(C)(CO[C@@H]2O[C@H](CO)[C@@H](O)[C@H](O)[C@H]2O)C1(O)/C=C/C(C)=C/C(=O)O` (stereo not given in full), the “activity change, negative = inhibition” value was -2.39% [at 57.1 µM] (inactive).

`Cc1coc2c1CC1OC1(C)CCC1OC1(C)C2` (stereo not given): the “activity change, negative = inhibition” value was 5.12% (inactive).

As to `CC(C)CNC(=O)/C=C/CCCCc1ccc2c(c1)OCO2`, the “activity change, negative = inhibition” value was -0.945% (inactive).

On to `O=C(CCCCc1ccc2ccccc2c1)C(F)(F)F`, for which the “activity change, negative = inhibition” value is -8.6% [at 229 µM] (inactive).

Turning to `O=C(/C=C/c1ccc(O)cc1)OCC1=CC2OC(=O)C3=CO[C@@H](O[C@@H]4O[C@H](CO)[C@@H](O)[C@H](O)[C@H]4O)[C@H]1[C@@H]32` (stereo not given in full), the “activity change, negative = inhibition” value was -15% [at 57.1 µM] (inactive).

Regarding `COc1ncc(-c2ccc3c(Nc4cc(Oc5cc(F)cc(F)c5)cc(C(=O)O)c4)c(S(=O)(=O)NC4CC4)cnc3c2)c(OC)n1`, the Potency is 8.91 µM (active).

Take `COc1cc(C2OCC3C(c4ccc(OC5OC(CO)C(O)C(O)C5O)c(OC)c4)OCC23)ccc1O` (stereo not given): the “activity change, negative = inhibition” value is 7.69% [at 57.1 µM] (inactive).

On to `C[C@]1(OC(=O)/C=C/c2ccccc2)C[C@H](O)[C@]2(O)C=CO[C@@H](O[C@@H]3O[C@H](CO)[C@@H](O)[C@H](O)[C@H]3O)C12` (stereo not given in full), for which the “activity change, negative = inhibition” value is 13.4% [at 57.1 µM] (inactive).

As for `CC(C)[C@@H](C)/C=C/[C@@H](C)[C@H]1CC[C@H]2C3=CC=C4C[C@@H](O)CC[C@]4(C)[C@H]3CC[C@]12C`, the “activity change, negative = inhibition” value was 29.7% [at 57.1 µM] (inactive).

For the molecule `Nc1c(Br)cc(Br)cc1CNC1CCC(O)CC1` (stereo not given), the “activity change, negative = inhibition” value was 0% (inactive).

As to `COc1ccc(C2=CC(=O)OC2Cc2ccc(O)cc2)c(O)c1` (stereo not given), the “activity change, negative = inhibition” value was -8.55% (inactive).

Turning to `COc1c(C(CC(C)C)OC(C)=O)ccc(Oc2c(O)cc(C)cc2/C=C/C(C)=O)c1C(=O)O` (stereo not given), the Potency was 7.08 µM (active).

Take `CC(O)C(O)/C=C/C=C/C(=O)O[C@@H]1C=C2COC(=O)[C@]2(O)[C@@]2(C)CCCC(C)(C)C12` (stereo not given in full): the “activity change, negative = inhibition” value was 17.9% [at 57.1 µM] (inactive).

With `CC(=O)N[C@H]1CCN(c2ccc(C3=NOC(CN[S+](=O)([O-])C(C)C)C3)cc2F)C1` (stereo not given in full), the “activity change, negative = inhibition” value is 19.2% (inactive).

In the case of `COc1ccc(/C=C/C(=O)O[C@@H]2[C@@H](O)[C@H](C)O[C@@H](OC3C4C=COC(O[C@@H]5O[C@H](CO)[C@@H](O)[C@H](O)[C@H]5O)C4C4(CO)OC34)[C@@H]2O)cc1OC` (stereo not given in full), the “activity change, negative = inhibition” value is -2.42% [at 32.5 µM] (inactive).

For the molecule `CC1(C)CC2C(O)C3=C(CC(C)(O)C2C1)C(=O)OC3O` (stereo not given), the “activity change, negative = inhibition” value was 0% (inactive).

Take `COC(=O)[C@@]1(C)CC[C@]2(C(=O)O[C@@H]3O[C@H](CO)[C@@H](O)[C@H](O)[C@H]3O)CC[C@]3(C)C(=CCC4[C@@]5(C)CC[C@H](O[C@@H]6O[C@H](C(=O)O)[C@@H](O)[C@H](O)[C@H]6O)C(C)(C)C5CC[C@]43C)[C@@H]2C1` (stereo not given in full): the “activity change, negative = inhibition” value was -9.24% [at 32.5 µM] (inactive).

As to `Cc1nnc(C(C)C)n1C1CC2CCC(C1)N2CC[C@H](NC(=O)C1CCC(F)(F)CC1)c1ccccc1` (stereo not given in full), the “activity change, negative = inhibition” value was 11.5% (inactive).

In the case of `CC1(C)C(=O)N2c3ccccc3[C@]3(CC(n4cnc5ccccc5c4=O)C(=O)O3)[C@H]2N1O` (stereo not given in full), the “activity change, negative = inhibition” value is 12.5% [at 57.1 µM] (inactive).

In the case of `CC(=O)O[C@@]1(C)C[C@@H](O)[C@]2(O)C=CO[C@@H](O[C@@H]3O[C@H](CO)[C@@H](O)[C@H](O)[C@H]3O)[C@@H]21`, the “activity change, negative = inhibition” value is 12.4% [at 57.1 µM] (inactive).

On to `COc1ccccc1-n1c(SCC(=O)Nc2nc3ccc(C)cc3s2)nc2c(c1=O)SCC2`, for which the “activity change, negative = inhibition” value was 1.58% [at 57.1 µM] (inactive).

As to `C[C@@H]1CC[C@H]2C(C)(C)[C@H](O)[C@H](O)C[C@]2(C)[C@@]12Cc1c(O)cc3c(c1O2)CNC3=O`, the “activity change, negative = inhibition” value was -8.21% (inactive).

Take `Cc1ccc(Sc2cncc3sc(C(N)=O)cc23)cc1`: the “activity change, negative = inhibition” value is 10.6% (inactive).

Take `C/C(=C/CCC(CO)C1CCC2(C)C3CCC4C(C)(C)C(OC5OC(CO)C(O)C(O)C5O)CC(O)C45CC35CCC12C)COC1OC(CO)C(O)C(O)C1O` (stereo not given): the “activity change, negative = inhibition” value was 14.5% [at 32.5 µM] (inactive).

For `C[C@H](NCc1ccc(OCc2ccccc2F)cc1)C(N)=O`, the “activity change, negative = inhibition” value is -5.36% (inactive).

On to `CC(=O)OCC(=O)O[C@@H]1[C@H]2[C@@H](OC(=O)c3ccccc3)[C@@H](C)C[C@]2(O)[C@H](OC(C)=O)C2(C)[C@H]3CC(C)(C)C(=O)[C@@H]3CC1(OC(C)=O)[C@@H]2OC(C)=O` (stereo not given in full), for which the “activity change, negative = inhibition” value is 22.9% [at 32.5 µM] (inactive).
